PHOSPHO1 block – blocks human PHOSPHO1 phosphatase activity; Q8TCT1; recombinant PHOSPHO1, absorbance phosphatase assay; inhibition, % at 13.3 µM; hit rate 1.1% among 290,000; in the data active = inhibition above about 60%
PvdQ inh – blocks Pseudomonas aeruginosa PvdQ acylase activity; purified PvdQ acylase, fluorescence plate reader; AID 488965; hit rate 0.063% among 340,000; inhibition, % at 10 µM; in the data active = inhibition above about 30%, passing the limit was not always enough;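 note: 0% = vehicle neutral wells and 100% = reference inhibitor wells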
JMJD2C inh – inhibitors of human GASC-1 (JMJD2C) demethylase; GST-JMJD2C(1-420) H3K9me3 demethylation, DELFIA europium; inhibition, % at 2.35 µM; hit rate 0.069% among 330,000; AID 2099;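 active = more than half of a compound's replicate wells show inhibition beyond 50%, single wells judged on their own value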;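 note: signal counts dimethyl H3K9 product captured on neutravidin plate; 0% = median of DMSO wells and 100% = 0.3 times that DMSO median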
SUMO Mot1 rescue – inhibitors of SUMOylation pathway: yeast Mot1-301 growth rescue; S. cerevisiae Mot1-301 growth rescue, ATP luminescence, 38.5C; percent above DMSO median, 100 means doubled; growth rescue, % at 18.8 µM; hit rate 1% among 320,000;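 active = every valid replicate shows activation above 250% relative to neutral control wells; inactive = the rest, any valid replicate at or below 250%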;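 note: OY570 slx delta 5 strain wells were the positive control but not used for scaling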
HDAC3 inhib – human HDAC3 inhibition. O15379. inhibition, % at 8.3 µM. hit rate 0.15% among 320,000. recombinant HDAC3, fluorogenic peptide/trypsin coupled, fluorescence; in the data active = inhibition above about 26%, passing the limit was not always enough
Target sequence (O15379 whole entry, looked up): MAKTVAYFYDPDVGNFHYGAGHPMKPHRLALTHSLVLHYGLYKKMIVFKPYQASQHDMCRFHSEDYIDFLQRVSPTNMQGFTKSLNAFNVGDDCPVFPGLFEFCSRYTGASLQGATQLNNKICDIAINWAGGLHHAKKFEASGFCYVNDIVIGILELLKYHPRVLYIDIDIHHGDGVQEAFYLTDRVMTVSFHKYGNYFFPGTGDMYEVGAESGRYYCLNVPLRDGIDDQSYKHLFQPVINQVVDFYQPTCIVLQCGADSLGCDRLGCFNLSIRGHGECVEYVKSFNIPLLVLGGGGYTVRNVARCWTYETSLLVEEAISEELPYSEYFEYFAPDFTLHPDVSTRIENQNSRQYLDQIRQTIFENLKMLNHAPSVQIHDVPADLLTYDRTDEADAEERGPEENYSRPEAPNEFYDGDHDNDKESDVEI
p-CIP stab down – compounds decreasing mouse p/CIP protein stability. Q05BA5. F442A p/CIP-EGFP cells, EGFP fluorescence, 16 h. decrease of EGFP signal, % at 10 µM. hit rate 0.01% among 290,000. AID 1984;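 active = EGFP signal decrease of at least 30% at 10 µM or well 3 SD below plate mean, unless failing retest; inactive = the rest, including hits failing retest or dose response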
* hit, by the source's call; ? = inconclusive; / = no result shown; + = active, no number. Only some compounds are listed: those with a hit (about 2.2% of all), similar ones and a draw of the others.

SMILES	PHOSPHO1 block	PvdQ inh	JMJD2C inh	SUMO Mot1 rescue	HDAC3 inhib	p-CIP stab down
Cn1cccc1/C=C1\SC(=O)N(c2ccc(O)cc2)C1=O	-5.1	-8.4	/	14.3	-0.6	-4.8
COC(=O)C1=C(C)N(C)C(=S)NC1c1c(OC)ccc2ccccc12 (stereo not drawn)	38.5	-7.1	-8.1	-9.9	-2.9	-0.7
Cc1c(C(=O)OCC(=O)Nc2ccc(C(=O)N(C)C)cc2)oc2ccccc12	-5.1	-8.0	1.1	-10.5	7.1	8.6
CNC(=S)NNC(=O)c1ccc(=O)n(Cc2ccc(Cl)cc2Cl)c1	-104.7	2.1	-9.7	-4.3	-0.3	-19.3
COc1ccccc1CN(C)S(=O)(=O)c1cccs1	18.4	-18.3	-5.3	-20.8	-3.7	1.6
Brc1ccc2[nH]c3c(N4CCc5ccccc5C4)ncnc3c2c1	5.0	/	5.4	344.0*	2.4	-6.3
COc1ccccc1CNC(=O)[C@H](Cc1c[nH]c2ccccc12)NC(=O)[C@@H]1Cc2ccccc2CN1	34.3	-6.2	2.3	28.8	1.7	-1.3
O=C(NCc1n[nH]c(=S)n1-c1cccc(Cl)c1)c1ccc(S(=O)(=O)N2CCCCC2)cc1	-79.6	-5.4	83.8*	-6.6	4.9	-15.0
COCCNC(=O)C(c1ccncc1)N(C(=O)c1sc(C)nc1C)c1cccc(C)c1 (stereo not drawn)	24.5	0.9	?	+	8.8	19.8
COc1ccc(C(O)(C2CCCCC2)C(CN2CCOCC2)c2ccccc2)cc1 (stereo not drawn)	/	-17.6	0.3	143.0	19.3	4.5
COc1ccc(NC(=O)COc2cccc3c2OC(C)(C)C3)c(OC)c1	/	-2.7	/	/	/	/
CCOC(=O)C(=NCCCN1CCOCC1)NNc1cccc(C(F)(F)F)c1	39.7	9.5	0.5	324.1*	6.9	-12.8
O=C(CCCN1C(=O)c2ccccc2C1=O)OC1CSCC1NC(=O)c1ccccc1 (stereo not drawn)	11.0	0.1	1.7	298.6*	-4.7	-4.1
CN(C(=O)COc1ncnc2ccccc12)C1CCCCC1	/	-10.3	2.7	-6.2	-5.2	/
O=C(O)c1ccc(-n2c(-c3cc(-c4ccco4)[nH]n3)n[nH]c2=S)cc1	-22.9	-9.3	-11.8	/	9.6	-6.8
COc1ccc(OCC(=O)Nc2ccc(N3CCN(C(=O)c4ccco4)CC3)cc2)cc1	42.9	-7.9	-6.9	-3.9	5.7	-0.1
COc1cc(/C=N/NC(=O)c2sc3nc(C)cc(C)c3c2N)ccc1O	26.8	-7.9	-5.1	-8.2	-3.1	0.2
C=CCn1c(C)cc(C(=O)CSc2nnc(Cc3ccccc3)o2)c1C	87.5*	0.7	-7.3	-21.5	-0.6	9.7
CCn1c2c(c(C)cc1=O)C(=O)CC(C)(C)C2	6.9	-12.0	-2.5	-9.7	0.4	-7.4
C#CCSc1nccc(-c2nn(-c3ccc(C)cc3)ccc2=O)n1	80.9*	-3.8	0.0	-7.7	-6.4	6.3
Cc1ccc(S(=O)(=O)/N=C(/Nc2ccc([N+](=O)[O-])cc2)c2ccccc2)cc1	20.0	4.1	20.6	-16.4	-2.5	-1.9
COc1cc(/C=N/NC(=O)CCC(=O)Nc2ccc(F)cc2)ccc1O	33.7	-12.0	-7.8	-4.4	1.8	-5.8
COc1nccnc1NS(=O)(=O)c1ccc(NCc2ccccc2O)cc1	18.4	6.0	-6.7	-9.3	5.9	0.9
O=C(CCCn1c(=S)[nH]c2cc3c(cc2c1=O)OCO3)N1CCN(c2ccccc2)CC1	68.9*	-5.6	8.0	-11.8	-1.2	-14.2
CCOC(=O)C1CCCN(C(=O)C2CCC(CNS(=O)(=O)c3ccc(NC(C)=O)cc3)CC2)C1 (stereo not drawn)	44.4	-8.7	-8.5	281.7*	-2.4	-8.7
SMILES	PHOSPHO1 block	PvdQ inh	JMJD2C inh	SUMO Mot1 rescue	HDAC3 inhib	p-CIP stab down
O=c1c2cc3c(cc2[nH]c(=S)n1Cc1ccco1)OCO3	78.3*	-4.3	11.1	-3.6	-2.1	-13.6
CCn1cc(/C=C(\NC(=O)c2cc(OC)c(OC)c(OC)c2)C(=O)NCCN2CCOCC2)c2ccccc21	29.3	-13.9	-3.6	-13.8	?	-5.9
Cn1c2ccccc2c(=O)c2c(=O)n(C3CCCCC3)c(-c3ccco3)nc21	-11.1	14.9	-9.2	579.9*	3.9	-5.3
C#CCOCCOCCOCCNc1nc(N2CCN(C(=O)CCCCCCCCCCNC(=O)[C@H](CO)n3cc(CCCSC)nn3)CC2)nc(N2CCN(C(=O)CCCCCCCCCCNC(=O)[C@H](CCCN=C(N)N)n3cc(C[C@@H](C)CC)nn3)CC2)n1	/	-12.3	57.4*	237.2	?	/
Cc1nnc(SCC(=O)Nc2nc(-c3ccccc3)cs2)n1N	68.8*	-10.4	5.2	-16.3	-1.4	13.0
C#CCOCCOCCOCCNc1nc(N2CCN(C(=O)CCCCCCCCCCNC(=O)[C@H](CO)n3cc(CCCSC)nn3)CC2)nc(N2CCN(C(=O)CCCCCCCCCCNC(=O)[C@H](CCCCN)n3cc(CCO)nn3)CC2)n1	/	-5.3	-29.2	3.2	19.9	/

Source: PubChem BioAssay (several laboratories)
